ELG1 DNA repair = qHTS screen for small molecules that inhibit ELG1-dependent DNA repair in human embryonic kidney (HEK293T) cells expressing luciferase-tagged ELG1; HEK293T ELG1-luciferase reporter, luminescence, 16 h; DNA damage induced by 5-fluorouridine; Potency, µM (titrated, usually from 46.1 µM), for inactives: at the top dose activity change, negative = inhibition, hits mostly inhibitors; 2.3% of 330,000 active; further: on the % scale 0 is the no-effect control and ±100 the full control effect; nearly all actives have a fitted effect of over 55% in size
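In this reporter screen, reduction of luminescence relative to DMSO vehicle indicated activity. Compounds and 5-fluorouridine were added together to 2,000 cells per well, incubated for 16 hr at 37 °C, then developed with ONE-Glo.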
SMN2 splice enh = qHTS Assay for Enhancers of SMN2 Splice Variant Expression; AID 1458, 2008; HEK293 SMN2-luciferase splicing reporter, luminescence, 30-36 h; Potency, µM (highest dose often 46.1 µM), for the others: top-dose activity change, positive = activation, usual class: activators; 2.8% of 210,000 active; further: % of control where 0% means no effect; nearly all actives have a fitted effect of over 55% in size
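HEK293 cells carry an SMN2 […]–luciferase reporter in which exon 7 inclusion puts luciferase in frame. Cells were plated 10-12 h before compound addition, then incubated 30-36 h at 37C. ONE-Glo luminescence was read; sodium butyrate at 4.5 mM final served as control.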
Rab9 prom act = qHTS Assay for Rab9 Promoter Activators | Huh7 Rab9 promoter-luciferase reporter, luminescence, 24 h | Potency, µM (highest dose often 9.22 µM), without a hit: at the top dose activation, negative = inhibition, actives largely listed as activators | 2.8% of 320,000 active | AID 485297, 2010; further: % of control where 0% means no effect; nearly all actives have a fitted effect of over 60% in size
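Luciferase signal after 10 min detection reagent at ambient indicates Rab9 promoter upregulation; stably transfected Huh7 cells were treated 24 h with compound in DMSO at 37 °C, 5% CO2.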
NPC1 prom act = qHTS Assay for NPC1 Promoter Activators; Huh7 NPC1 promoter luciferase reporter, 24 h; Potency, µM (doses to about 9.22 µM), without a hit: at the top dose activation, actives largely listed as activators; 2.4% of 320,000 active; further: % of control where 0% means no effect; nearly all actives have a fitted effect of over 60% in size
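Huh7 cells stably carrying NPC1 promoter–luciferase, plated in Opti-MEM with 10% FBS for 2 h, were exposed to compound in DMSO for 24 h at 37 °C; luciferase reagent was added for 10 min and luminescence read.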
FLuc counter = qHTS profiling assay for firefly luciferase inhibitor/activator using purifed enzyme and Km concentrations of substrates (counterscreen for miR-21 project) | Luciferin 4-monooxygenase (Photinus pyralis), P08659 | purified FLuc, Km substrates, luminescence inhibition | Potency, µM (highest dose often 57.5 µM), without a hit: at the top dose activity change, negative = inhibition, hits mostly inhibitors | 6.9% of 360,000 active;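 further: plate controls were vehicle for no effect and reference inhibitor for full effect; nearly all actives have a fitted effect of over 55% in size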
Target sequence (P08659 whole entry, looked up): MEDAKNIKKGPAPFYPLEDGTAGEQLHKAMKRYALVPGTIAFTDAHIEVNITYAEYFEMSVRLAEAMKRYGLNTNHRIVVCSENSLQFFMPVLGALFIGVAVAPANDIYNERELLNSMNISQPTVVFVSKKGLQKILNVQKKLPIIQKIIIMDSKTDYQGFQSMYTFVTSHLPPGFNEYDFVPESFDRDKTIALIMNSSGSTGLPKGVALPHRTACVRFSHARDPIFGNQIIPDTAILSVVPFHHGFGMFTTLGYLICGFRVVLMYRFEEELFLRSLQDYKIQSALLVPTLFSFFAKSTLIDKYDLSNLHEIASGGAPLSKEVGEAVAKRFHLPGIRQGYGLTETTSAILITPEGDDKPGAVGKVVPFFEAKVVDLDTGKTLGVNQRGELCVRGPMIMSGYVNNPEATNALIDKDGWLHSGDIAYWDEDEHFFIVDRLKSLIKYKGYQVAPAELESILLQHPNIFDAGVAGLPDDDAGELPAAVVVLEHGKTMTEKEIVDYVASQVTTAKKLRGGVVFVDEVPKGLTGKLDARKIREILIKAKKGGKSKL
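Purified P. pyralis luciferase, 10 nM final, with Km-level 10 uM D-luciferin and 10 uM ATP in 50 mM Tris acetate pH 7.5, 10 mM Mg acetate, 0.01% Tween-20, 0.05% BSA; 6-point qHTS titration about 60 µM downward; luminescence read.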
ELG1 genotox = qHTS screen for small molecules that induce genotoxicity in human embryonic kidney (HEK293T) cells expressing luciferase-tagged ELG1 | HEK293T ELG1-luciferase reporter, luminescence, 16 h | Potency, µM (titrated, usually from 46 µM), for inactives: at the top dose activity change, positive = activation, actives largely listed as activators | 1.3% of 330,000 active | AID 504466, 2011; further: % of control where 0% means no effect; nearly all actives have a fitted effect of over 60% in size
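HEK293T cells expressing luciferase-tagged ELG1 were treated with compound or DMSO for 16 hr at 37°C. Luciferase activity was then read after 30 min with ONE-Glo at room temperature; rising signal flags genetic stress.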
* = called active by the depositor; u = inconclusive; x = no result given; [ ] = dose if it differs, or a comment. This is a sample that favours compounds with a hit; in the whole collection about 9.2% have one here. The call rests on the fitted dose curve; in most records, active means well fitted curve in the direction sought with a large enough effect; inconclusive means small, poorly fitted or top-dose-only effect, or another doubt; inactive means no such curve, though single readings can be large; an effect the other way counts as inactive or inconclusive. Potency means the concentration at half of the fitted maximal effect.

SMILES	ELG1 DNA repair	SMN2 splice enh	Rab9 prom act	NPC1 prom act	FLuc counter	ELG1 genotox
COc1ccc(-c2nc(Cn3c(SCc4ccc(C)cc4)nc4cccnc43)c(C)o2)cc1OC	x	x	x	x	6.01µM*	x
Cc1ccc(C)c(C(=O)CSc2nc3ccccc3c(=O)[nH]2)c1	10.3%	-7.8%	-9.2%	-8.8%	-2.6%	2.5%
CCCCc1ccc(NC(=O)CN2C(=O)C3CCCCC3C2=O)cc1 (configuration not stated)	16.1%	x	0.4%	1.7%	-15.1%	-2.2%
COCCn1cnc2c(c1=O)c1nc3ccccc3nc1n2/N=C/c1cccc(OC)c1	20.6µM*	x	-6.1%	-14.2%	-10.6%	-3.0%
O=C1NC(=Nc2cccnc2)S/C1=C/c1ccc(F)cc1	14.6%	x	-5.7%	-3.7%	10.7µM*	2.8%
O=c1cc(-c2ccc(F)cc2)nc(SCc2nc(-c3cccc(C(F)(F)F)c3)no2)[nH]1	x	x	x	x	-14.5%	x
CCn1cc(/C=C(\NC(=O)c2ccccc2F)C(=O)N2CCCC2)c2ccccc21	-6.1%	x	-0.7%	2.3%	1.7%	-7.5%
CCc1ccc(N=C2NC(=O)/C(=C/c3ccc(OCC(=O)O)cc3)S2)cc1	10.9%	x	-11.3%	2.0%	6.01µM*	-1.0%
CNC(=O)c1ccc(Nc2nnc(-c3ccc(C)c(S(=O)(=O)NCC4CCCO4)c3)c3ccccc23)cc1 (configuration not stated)	u	0.9%	2.0%	0.3%	u	-2.3%
CCOc1ccc(N2CC(NC(=O)c3ccco3)CC2=O)cc1 (configuration not stated)	x	x	x	x	-2.2%	x
O=C(N/N=C/c1c[nH]c2ccccc12)c1ccc2c(c1)OCCO2	u	x	u	u	0.953µM*	u
C[C@@H]1CN([C@@H](C)CO)C(=O)c2cccc(NC(=O)C3CCCCC3)c2O[C@@H]1CN(C)Cc1ccc(Cl)c(Cl)c1	u	x	x	x	x	-6.3%
CCN(CC)c1ccc(C(=O)Nc2cccc(F)c2)cc1	u	8.91µM*	1.12µM*	0.794µM*	u	u
Cc1c(C(=O)N(C)c2ccccc2)sc2nc(-c3ccc(F)cc3)cn12	x	x	x	x	16.9µM*	x
COc1ccc(OCc2cc(C(=O)N3CCC(c4ccccc4)CC3)no2)c(Cl)c1	-2.2%	x	2.82µM*	u	23.9µM*	16.3%
CC(C)S(=O)(=O)c1csc(C(=O)Nc2ccc(F)cc2)c1N	u	x	0.562µM*	0.562µM*	6.01µM*	2.91µM*
CCOC(=O)c1ccc(NC(=S)NCCC2=CCCCC2)cc1	-24.6%	-85.3%	4.0%	-0.7%	6.6%	-3.0%
CC(/C=N/NC(=O)c1ccc(Cn2cc([N+](=O)[O-])cn2)o1)=C\c1ccccc1	u	x	3.8%[1.84 µM]	u	2.39µM*	12.2%
Nc1cc(=O)[nH]c(SCC(=O)Nc2ccccc2-c2ccccc2)n1	-8.5%	0.0%	11.7%	-5.6%	-1.1%	5.6%
Cc1ccc(NS(=O)(=O)c2cccc(C(=O)N/N=C/c3ccc4c(c3)OCCO4)c2)c(C)c1	u	-35.2%	1.2%	-1.5%	10.7µM*	-1.3%
Oc1ccc(NCc2ccc(OCc3ccccc3)cc2)cc1	u	21.3%	-5.5%	-12.7%	26.9µM*	u
COc1ccc(NC(=O)Nc2ccc(OC)cc2)cc1	u	u	2.24µM*	2.82µM*	-22.1%	u
CCOC(=O)c1sc(NC(=O)c2ccc(S(=O)(=O)N3CCOCC3)cc2)nc1-c1ccccc1	25.9µM*	-39.7%	-0.5%	-1.1%	0.9%	-8.4%
COc1ccc(N2C(=O)C3C(C2=O)C2C=CC3C23CC3)c(OC)c1 (configuration not stated)	u	-0.9%	7.6%	-1.0%	13.5µM*	5.6%
COc1cccc(CNC(=O)c2cc3oc4ccccc4c3n2C)c1OC	u	15.8µM*	7.5%	0.3%	u	6.7%
SMILES	ELG1 DNA repair	SMN2 splice enh	Rab9 prom act	NPC1 prom act	FLuc counter	ELG1 genotox
O=C(COc1ccc([N+](=O)[O-])cc1)Nn1cnnc1	12.6%	-6.3%	-5.0%	2.2%	-0.8%	-1.2%
CCOc1ccccc1NC(=O)CSc1nccn1-c1cccc(C)c1	x	x	x	x	-0.1%	x
COc1cc2c(cc1OC)n(CC(=O)Nc1ccccc1)c(=O)n1nc(-c3ccccc3)nc21	x	-8.6%	x	x	-7.1%	x
CCOc1ccc(C(=O)NC2CCN(S(=O)(=O)c3ccccc3)CC2)cc1	-23.6%	x	-0.2%	0.0%	-2.3%	-7.9%
Cc1cccc(N2CCN(C(=O)CCCn3c(=S)[nH]c4cc5c(cc4c3=O)OCO5)CC2)c1C	10.3µM*	-27.6%	-3.7%	-11.0%	0.2%	-14.6%
O=C(O)c1cccc(NN=C2c3ccccc3-c3ccccc32)c1	u	0.1%	2.3%	1.0%	26.9µM*	14.6%
O=C(c1cc(C(=O)NCCc2ccccc2)c(=O)n(CCc2ccccc2)c1)c1cc(Cl)ccc1O	23.1µM*	-17.5%	0.6%	-0.8%	1.1%	-15.2%
CCCOc1ccc(C(=O)Nc2nc(C)c(Cc3ccc4c(c3)OCO4)s2)cc1	u	-52.6%	1.9%	-0.1%	u	17.1%
CCOc1cc(S(=O)(=O)n2ccnc2C(C)C)ccc1Cl	x	x	x	x	-2.2%	x
O=C(C1CC(=O)N(c2ccccc2F)C1)N1CCOCC1 (configuration not stated)	0.0%	x	x	x	x	0.3%
Cc1nn(-c2ccccc2)c(N)c1C(c1ccc(C(C)C)cc1)c1c(C)nn(-c2ccccc2)c1N	8.2µM*	0.1%	-0.5%	-1.5%	4.0%	-8.6%
COc1ccc(C2(O)CCN(CC(=O)Nc3nc(-c4ccccc4)cs3)CC2)cc1	23.1µM*	-52.6%	-3.2%	-5.8%	-16.1%	-9.7%
COc1ccc(/C=N/N(c2ccccc2)c2ccccc2)cc1O	19.3%	x	-3.9%	-3.0%	u	4.3%
Cc1cc(Cl)ccc1OCC(=O)Nc1nc(N)nc(N)n1	x	-6.5%[9.22 µM]	x	x	x	x
CCOC(=O)c1ccccc1NC(=O)c1cn(-c2ccc(OC)cc2)c(=O)c2ccccc12	6.51µM*	-35.4%	-4.8%	-0.8%	2.8%	-9.2%
COc1ccc(OC)c(CCNc2nccn(-c3ccc(C)c(C)c3)c2=O)c1	x	x	x	x	-18.9%	x
Cc1ccc(NC(=O)c2ccc3c(c2)OCCO3)cc1C	u	x	0.316µM*	0.631µM*	0.269µM*	u
Cc1cccc(N(CC(=O)NC(C)(C)C)C(=O)CNC(=O)c2cccs2)c1C	-2.2%	x	-0.7%	-3.2%	-0.5%	-4.5%
CN(C)C(=O)c1ccc2c(c1[N+](=O)[O-])C(=O)c1ccccc1C2=O	u	11.2µM*	u	u	3.6%	8.0%
O=C(Nc1ccc(C(=O)OCc2cc(=O)n3c4c(sc3n2)CCCC4)cc1)c1ccccc1	x	x	x	x	-10.2%	x

Compound activity: PubChem, National Center for Advancing Translational Sciences (NCATS)
